Measured values published in PubChem BioAssay AID1159580 (chemical genetic matrix, 2015).
Several values for one entry are separate records, joined by “and”; a condition that tells them apart may be missing. Identical values can stand only once. Among all 5,500 compounds or so, about 2,000 (36%) were called active. Not shown: some 18% with an inconclusive outcome. Cut-off read from the data, not from the text of the source: active = normalized growth mostly below about 0.91 (no sharp cut-off); inconclusive = no clear call, values can overlap the other calls; inactive = mostly above about 0.92. The list shows a part of the results.

Test: chemical genetic growth profiling, strain panel (AID 1159580);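 note: tested at 20 µM; growth read once vehicle control cultures reached saturation at 30 °C; 1 = growth at the plate median or of vehicle wells; lower values mean less growth of the strain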
Conditions: S. cerevisiae deletion strains, growth OD

Measured: normalized growth

CC1=NCCc2c1[nH]c1cc(O)ccc21
inactive: locus YAL013W, strain DEP1, stronger effect = lower value 0.99 | locus YAL021C, strain ccr4, stronger effect = lower value 0.923 | locus YAL026C, strain drs2, stronger effect = lower value 0.987 | locus YAL030W, strain snc1, stronger effect = lower value 0.984 | locus YBL061C, strain skt5, stronger effect = lower value 0.995 | locus YBR009C, strain hhf1, stronger effect = lower value 0.97 | locus YBR021W, strain FUR4, stronger effect = lower value 0.989 | locus YBR023C, strain chs3, stronger effect = lower value 0.994 | locus YBR171W, strain sec66, stronger effect = lower value 0.993 | locus YBR229C, strain ROT2, stronger effect = lower value 0.955 | locus YBR231C, strain swc5, stronger effect = lower value 1.02 | locus YBR279W, strain paf1, stronger effect = lower value 0.995 | locus YCL011C, strain gbp2, stronger effect = lower value 0.963 | locus YCL016C, strain dcc1, stronger effect = lower value 0.967 | locus YCL029C, strain bik1, stronger effect = lower value 0.994 | locus YCL069W, strain vba3, stronger effect = lower value 0.976 | locus YCR088W, strain abp1, stronger effect = lower value 0.99 | locus YDL005C, strain med2, stronger effect = lower value 0.995 | locus YDL035C, strain GPR1, stronger effect = lower value 0.992 | locus YDL040C, strain nat1, stronger effect = lower value 0.993 | locus YDL074C, strain BRE1, stronger effect = lower value 0.997 | locus YDL101C, strain DUN1, stronger effect = lower value 0.978 | locus YDL134C, strain PPH21, stronger effect = lower value 0.988 | locus YDL185W, strain tfp1, stronger effect = lower value 0.993 | locus YDL192W, strain arf1, stronger effect = lower value 0.992 | locus YDR001C, strain nth1, stronger effect = lower value 0.971 | locus YDR069C, strain doa4, stronger effect = lower value 0.986 | locus YDR101C, strain arx1, stronger effect = lower value 0.997 | locus YDR137W, strain rgp1, stronger effect = lower value 0.98 | locus YDR150W, strain NUM1, stronger effect = lower value 0.972 | locus YDR159W, strain sac3, stronger effect = lower value 1.02 | locus YDR162C, strain NBP2, stronger effect = lower value 0.99 | locus YDR195W, strain ref2 0.953 | locus YDR297W, strain sur2, stronger effect = lower value 0.996 | locus YDR318W, strain mcm21, stronger effect = lower value 0.994 | locus YDR334W, strain swr1, stronger effect = lower value 0.97 | locus YDR335W, strain msn5, stronger effect = lower value 0.986 | locus YDR388W, stronger effect = lower value 1 | locus YDR392W, strain spt3, stronger effect = lower value 0.93 | locus YDR502C, strain sam2, stronger effect = lower value 0.984 | locus YEL003W, strain gim4, stronger effect = lower value 0.994 | locus YEL037C, strain rad23, stronger effect = lower value 0.978 | locus YEL061C, strain CIN8 (second series), stronger effect = lower value 0.985 | locus YEL061C, strain CIN8, stronger effect = lower value 0.988 | locus YER015W, strain faa2, stronger effect = lower value 0.975 | locus YER016W, strain bim1, stronger effect = lower value 0.993 | locus YER110C, stronger effect = lower value 0.974 | locus YER111C, strain swi4, stronger effect = lower value 0.995 | locus YER155C, strain BEM2 (second series), stronger effect = lower value 1.03 | locus YER155C, strain BEM2, stronger effect = lower value 1.01 | locus YER167W, strain BCK2, stronger effect = lower value 1 | locus YFR010W, strain ubp6, stronger effect = lower value 0.983 | locus YGL078C, strain dbp3, stronger effect = lower value 0.991 | locus YGL086W, strain mad1, stronger effect = lower value 0.987 | locus YGL167C, strain pmr1, stronger effect = lower value 0.976 | locus YGL173C, strain kem1, stronger effect = lower value 0.991 | locus YGL227W, strain vid30, stronger effect = lower value 0.99 | locus YGL240W, strain doc1, stronger effect = lower value 1 | locus YGL248W, strain PDE1, stronger effect = lower value 0.99 | locus YGL253W, strain hxk2, stronger effect = lower value 0.985 | locus YGR078C, strain PAC10, stronger effect = lower value 1.01 | locus YGR135W, strain pre9, stronger effect = lower value 0.992 | locus YGR229C, strain SMI1, stronger effect = lower value 1.01 | locus YGR252W, strain gcn5, stronger effect = lower value 0.932 | locus YHR013C, strain ard1, stronger effect = lower value 0.95 | locus YHR027C, strain rpn1, stronger effect = lower value 0.966 | locus YHR030C, strain SLT2, stronger effect = lower value 0.995 and 1.01 | locus YHR079C, strain IRE1 (second series), stronger effect = lower value 0.995 | locus YHR079C, strain IRE1, stronger effect = lower value 1.01 | locus YHR094C, strain hxt1, stronger effect = lower value 0.99 | locus YHR129C, strain ARP1, stronger effect = lower value 1 | locus YHR142W, strain chs7, stronger effect = lower value 0.968 | locus YHR200W, strain rpn10, stronger effect = lower value 0.991 | locus YIL066C, strain RNR3, stronger effect = lower value 0.975 | locus YIL073C, strain SPO22, stronger effect = lower value 0.992 | locus YIL125W, strain kgd1, stronger effect = lower value 0.988 | locus YIR030C, strain dcg1, stronger effect = lower value 0.985 | locus YJL092W, strain hpr5, stronger effect = lower value 0.965 | locus YJL095W, strain BCK1 (second series), stronger effect = lower value 0.983 | locus YJL095W, strain BCK1, stronger effect = lower value 1.05 and 1.01 | locus YJL115W, strain asf1, stronger effect = lower value 0.956 | locus YJL129C, strain trk1, stronger effect = lower value 1.01 | locus YJL134W, strain LCB3, stronger effect = lower value 0.986 | locus YJL154C, strain vps35, stronger effect = lower value 0.977 | locus YJL164C, strain tpk1, stronger effect = lower value 0.95 | locus YJL166W, strain qcr8, stronger effect = lower value 1.01 | locus YJL168C, strain set2, stronger effect = lower value 0.999 | locus YJL187C, strain SWE1 (second series), stronger effect = lower value 0.991 | locus YJL187C, strain SWE1, stronger effect = lower value 0.989 | locus YJR043C, strain POL32, stronger effect = lower value 1.01 | locus YJR066W, strain TOR1, stronger effect = lower value 0.934
